Experiments:
Details in all cases: concentration: 1 μM, replicates: in singlicate; n = 1
[1] = test system: T1, MEK2
T1 construct: gene MAP2K2

[2] = test system: T2, MEK3
T2 construct: gene MAP2K3

[3] = test system: T3, MEK4
T3 construct: gene MAP2K4

[4] = test system: T4, MEK5
T4 construct: gene MAP2K5

[5] = test system: T5, MEK6
T5 construct: gene MAP2K6

[6] = test system: MELK
[7] = test system: MERTK
[8] = test system: MET
[9] = test system: T6, MINK
T6 construct: gene MINK1

[10] = test system: MKK7
[11] = test system: MKNK1
[12] = test system: MKNK2
[13] = test system: T7, MLCK
T7 construct: gene MYLK3

[14] = test system: T8, MLK1
T8 construct: gene MAP3K9

[15] = test system: MLK2
[16] = test system: MLK3
[17] = test system: MRCKA
[18] = test system: T9, MRCKB
T9 construct: gene CDC42BPB

[19] = test system: MST1R
[20] = test system: T10, MST1
T10 construct: gene STK4
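Note: KINOMEscan kinase panel screen.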

SMILES	%Inh [1] [%]	%Inh [2] [%]	%Inh [3] [%]	%Inh [4] [%]	%Inh [5] [%]	%Inh [6] [%]	%Inh [7] [%]	%Inh [8] [%]	%Inh [9] [%]	%Inh [10] [%]	%Inh [11] [%]	%Inh [12] [%]	%Inh [13] [%]	%Inh [14] [%]	%Inh [15] [%]	%Inh [16] [%]	%Inh [17] [%]	%Inh [18] [%]	%Inh [19] [%]	%Inh [20] [%]
COc1ccccc1-c1ccc2c(NC(=O)C3CC3)n[nH]c2n1 [SB-711239]	0	16	21	0	0	15	2	0	6	7	0	0	14	8	8	8	0	0	16	0
Fc1cccc(COc2nnc(-c3ccc4c(c3)CCO4)o2)c1	4	0	0	9	0	19	0	0	1	13	0	0	7	0	19	0	0	1	10	0
COc1cc2ncn(-c3cc(OCC4CCCO4)c(C(N)=O)s3)c2cc1OC (centres unmarked) [GSK204607]	9	0	5	99.3	0	0	10	0	27	0	0	4	0	0	0	10	8	0	16	0
Cc1cccc(-c2nc(Nc3ccncc3)c3ccccc3n2)n1 [GW855857]	25	0	0	14	0	11	9	25	33	0	0	0	0	11	7	6	47	63	0	0
Cc1ccc(C(=O)Nc2ccc(Nc3ccnc4cc(-c5ccccn5)ccc34)cc2O)cc1.Cl [GW440146]	0	0	19	100	0	0	33	0	36	0	0	0	0	0	0	0	18	0	52	10
O=C(Nc1ccccc1)Nc1cccc(Oc2ccc3nccn3n2)c1	0	0	0	37	0	0	4	0	13	0	10	0	7	0	9	0	1	4	0	0
COC(=O)c1c(-c2ccccc2)c2cc(OC)ccc2c(=O)n1Cc1ccccc1	0	0	18	10	21	0	3	0	0	7	5	0	3	0	9	0	0	0	38	15
Cn1cncc1-c1ccc2ncnc(Nc3ccc(OCc4ccccc4)cc3)c2c1 [GW320571]	0	0	35	93.7	0	15	2	11	0	15	24	27	7	8	26	20	8	17	29	14
Fc1cc(Cl)ccc1Nc1ccnc2cc(-c3ccc(CN4CCCCC4)o3)ccc12 [GW560116]	100	0	32	83	2	9	0	0	19	0	0	11	0	0	0	0	6	3	16	0
COc1ccc2nc(-c3cccc(C)n3)nc(Nc3ccncc3)c2c1 [GSK204919]	0	0	17	1	0	0	15	15	30	0	0	9	0	0	0	7	38	94.1	26	11
Nc1nc(-c2nccs2)c(-c2ccnc3ccccc23)s1 [GW693542]	0	0	36	45	0	56	22	2	51	0	11	6	0	6	0	0	12	0	33	2
Cc1cccc(-c2nc(C)cc(Nc3ccncc3)n2)n1 [GSK257997]	0	0	32	8	0	0	18	0	6	0	0	0	0	0	0	39	34	81	35	8
CN(C)CCN(C)C(=O)c1cc(-c2ccncc2)c(-c2ccc(Cl)c(O)c2)o1.Cl.Cl [SB-710397]	0	0	0	48	0	9	24	0	46	14	2	1	12	0	0	0	17	2	42	0
Cc1cccc(-c2nc(Nc3ccc4[nH]ncc4c3)c3ccccc3n2)n1 [GW857175]	24	19	51	40	0	25	11	2	19	12	0	0	0	2	22	7	0	72	0	0
Cc1cccc(-c2cc(Nc3ccncc3)c3ccccc3n2)n1 [GSK223675]	0	0	0	0	0	0	4	0	10	5	11	4	0	0	0	0	0	0	33	0
Cl.c1ccc(-c2n[nH]cc2-c2ccnc(-c3ccc(CN4CCOCC4)cc3)c2)nc1 [GW776245]	49	0	27	5	0	5	8	16	8	0	1	0	0	13	25	10	29	0	0	21
